Shown are actives, neighbours in structure and some others; about 9.5% of the full set was active somewhere.
Pf growth 96h = P. falciparum growth inhibition at 96 hour, primary screen for plastid delayed-death inhibitors. P. falciparum luciferase reporter growth, 96 h. Potency, µM (series often up to 28.7 µM), inactives show at the highest dose activity change, negative = inhibition, most hits filed as inhibitors. 320,000 tested, 6.9% active; note: % is set by controls: 0 for no effect and ±100 for the full control effect
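P. falciparum expressing integrated firefly luciferase grown in erythrocytes (2% hematocrit, 0.05% parasitemia final) with compounds for 96 hours at 37 C, 5% CO2. Growth inhibition read as loss of luminescence after adding luciferase detection reagent.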
RE007 growth inh = less growth of the S. pombe RE007 Vpr strain. 360,000 tested, 0.21% active. Potency, µM (doses to about 92.2 µM), for inactives: top-dose activity change, negative = less growth, actives largely listed as inhibitors. S. pombe RE007 Vpr strain, BacTiter-Glo ATP luminescence, 24 h; active = well fitted falling curve with a large enough effect; inconclusive = small, poorly fitted or top-dose-only effect; inactive = no such curve, though single readings can be large or run the other way; note: % is set by controls: 0 for no effect and ±100 for the full control effect; nearly all actives have a fitted effect of over 50% in size
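Fission yeast strain RE007, carrying one chromosomally integrated HIV-1 vpr copy, was seeded at OD 0.01 in PMG+AL medium with 23 nL pinned compound. After 24 h at 30 °C and 99% humidity, viability was read by BacTiter-Glo luminescence.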
NS1 inh = inhibitors of influenza NS1 protein function | 270,000 tested, 0.4% active | AID 2326 | Potency, µM (highest dose often 46.1 µM), for the others: at the highest dose activity, positive = more growth; calls by dose curve; note: actives are rising curves; nearly all actives have a fitted effect of over 50% in size
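In this qHTS, NS1 from influenza A is expressed in budding yeast, where it slows growth. Cells are switched from glucose to 2% galactose medium (pH 6.0, -URA), treated with compound, and growth recovery is read at OD600.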
SARS PLpro yeast = blocks SARS-CoV papain-like protease in a yeast assay; Potency, µM (doses to about 32.9 µM), without a hit: at the highest dose activity, positive = growth rescue, usual class: activators; S. cerevisiae expressing SARS-CoV PLpro, growth rescue; 330,000 tested, 0.19% active; AID 485353; calls by dose curve; note: 0% is about no effect; nearly all actives have a fitted effect of over 55% in size
Pf growth 48h = inhibits P. falciparum growth in the first generation, 48 h; P. falciparum luciferase growth in erythrocytes, 48 h; Potency, µM (highest dose often 28.7 µM), for inactives: at the top dose activity change, negative = inhibition, hits mostly inhibitors; 310,000 tested, 5.9% active; AID 504832; note: % is set by controls: 0 for no effect and ±100 for the full control effect
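Luciferase-expressing P. falciparum in infected erythrocytes (2% hematocrit, 0.1% parasitemia final) in RPMI 1640/0.5% Albumax were exposed to compound for 48 hours at 37 C, 5% CO2; growth read as luminescence.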
* = called active by the depositor; ? = inconclusive; . = not tested or not shown; [ ] = remark or other dose. Unless noted, calls come from the whole dose curve; as a rule, active = well fitted inhibition curve with a large enough effect; inconclusive = small, poorly fitted or top-dose-only effect, or another doubt; inactive = no such curve, though single readings can be large or run the other way. Potency is the fitted concentration of half-maximal effect.

SMILES | Pf growth 96h | RE007 growth inh | NS1 inh | SARS PLpro yeast | Pf growth 48h
Cc1ccc(CCNC(=O)c2coc3nc4ccccc4nc23)cc1 | 2.6µM* | 17% | -2% | 0% | -21%
COc1ccc(C(C)=O)cc1CSc1nc2ccccc2c(=O)n1-c1ccccc1 | ? | -5% | -7% | -7% | -29%
CCOc1cc(N)c(Cl)cc1C(=O)NCC1CN(Cc2ccc(F)cc2)CCO1 (stereo unspecified) | 6µM* | 1%[18.4 µM] | . | . | 7.6µM*
O=C1CC2(CCCC2)CC(=O)N1c1ccccc1 | 12µM* | 7% | . | 1% | ?
COC(=O)c1ccc2c(=O)n(C3CCCCC3)c(SCC#N)nc2c1 | -12% | 8% | -37% | 18% | -8%
CC1CCCN(C(=O)c2ccc([N+](=O)[O-])o2)C1 (stereo unspecified) | ? | -12% | -34% | -10% | 13µM*
COc1cccc(CCN2CCC(CNS(=O)(=O)c3cc(-c4cc(C)no4)ccc3C)CC2)c1 | ? | 1% | -11% | 3% | ?
COc1ccc(-c2cc(C(=O)Nc3c(C)nn(Cc4ccc(Cl)cc4)c3C)no2)cc1 | ? | -3% | -9% | -2% | .
c1ccc(C[n+]2c(-c3ccccc3)csc2Nc2ccccc2)cc1 | 9.3µM* | 1% | -6% | -3% | ?
CCN(CC(=O)NC(C)(C)C)C(=O)CCl | ? | 9% | 4% | 7% | 12µM*
COc1ccccc1CNC(=O)CCCC(=O)n1ncc2cc(C)ccc21 | -4% | -1% | -6% | -6% | 21%
CCOC(=O)CNC(=O)CSc1nnc(-c2ccco2)n1N | ? | 6% | 3% | 0% | 23%
CC(C)[C@H](NC(=O)c1c(F)cccc1F)C(=O)OCC(=O)NNC(=O)c1ccccc1 | . | -15% | . | . | .
Cc1cc2oc(=O)cc(CN3CCCCC3C)c2cc1C (stereo unspecified) | 9.3µM* | 10% | 6% | -2% | 10µM*
COc1cc(OC)cc(-c2c(C#Cc3ccsc3)c3cc(-c4ccc(C(N)=O)cc4)ccc3n2C)c1 | 1µM* | 8% | . | 4% | 1.3µM*
CCc1ccccc1NC(=O)COc1ccc2c(c1)OCO2 | 0% | -12% | . | -1% | -7%
Cc1cc(Cl)ccc1C(O)c1ncc(-c2ccc(C(F)(F)F)cc2)[nH]1 (stereo unspecified) | . | 8%[18.4 µM] | . | . | .
COc1cc(C(=O)NNC(=S)NC(=O)c2ccccc2C)cc(OC)c1OC | -1% | 2% | -65% | 7% | -4%
COCC(C)NCc1ccc(OC)c(Br)c1 (stereo unspecified) | 12µM* | 15% | . | -1% | -29%
COc1ccc(S[C@@H](CCN2CC[C@H](O)CCC2=O)c2ccccc2)cc1 | 111% | 3% | . | -8% | 2%
CC(NC(=O)c1cc(Br)cs1)C1CCCO1 (stereo unspecified) | 13µM* | 17% | -11% | 7% | 71%
O=C(c1ccc(Oc2ccccc2)cc1)C1CCCN(C(=O)c2cnccn2)C1 (stereo unspecified) | -22% | -1% | -65% | -5% | -9%
CC(=O)N1CCc2cc(S(=O)(=O)NCC(=O)NCc3ccc(F)cc3)ccc21 | -13% | 6% | -8% | -3% | ?
COC(=O)C1CN(C#N)N(c2ccc(Cl)cc2)C12c1ccccc1-c1ccccc12 (stereo unspecified) | 18% | 18% | 30% | -81% | 3.3µM*
CN(C)S(=O)(=O)c1cccc(NC(=S)NNC(=O)c2cc3ccccc3cc2O)c1 | ? | 0% | . | 4.5µM* | ?
SMILES | Pf growth 96h | RE007 growth inh | NS1 inh | SARS PLpro yeast | Pf growth 48h
Cc1ccc(C(=O)N/N=C\c2ccc(-c3ccc([N+](=O)[O-])cc3)o2)cn1 | 6% | 0% | -7% | -2% | ?
CSc1ccccc1C(=O)C1CCCN(C(=O)CCN2CCCO2)C1 (stereo unspecified) | 5.2µM* | 16% | -2% | -1% | 37%
C=CCOc1ccccc1CN(C(=O)CCl)c1ccc2c(c1)OCO2 | 12µM* | -8% | 16% | 4% | ?
Brc1ccc2c(c1)C(c1ccc(N3CCOCC3)cc1)=NNC(c1cccs1)=N2 | ? | -7% | 21% | -19% | ?
CSc1nc2ccccc2n1CC(=O)Nc1c(C)n(C)n(-c2ccccc2)c1=O | 10µM* | -7% | -3% | 6% | 13%
COc1ccc(N2CCN(CCNC(=O)c3ccc4c(c3)[nH]c(=S)n3c5ccccc5nc43)CC2)cc1 | 10µM* | 16% | . | -7% | ?
CC(C)(C)OC(=O)NCCCCCNC(=O)c1[nH]cnc1C(=O)N[C@@H](Cc1ccccc1)C(=O)OC(C)(C)C | . | -20% | . | -19% | .
CCOC(=O)C1(S(=O)(=O)c2ccccc2)CCN(Cc2ccc(Cl)cc2)CC1 | 7.4µM* | 5% | -65% | -4% | ?
O=C1C(Cc2cccc([N+](=O)[O-])c2)SC(=Nc2ccccc2)N1c1ccccc1 (stereo unspecified) | 7.4µM* | . | -1% | 26% | 8.3µM*
O=C(NCc1ccccn1)[C@@H]1CCCN1C(=O)[C@@H]1CCCN1C(=O)c1ccc(Cl)cc1 | . | 9% | . | . | .
CC(C)c1ccc(C(=O)NC(=S)Nc2ccc3[nH]c(=O)[nH]c3c2)cc1 | 32% | 4% | 4% | 0% | -23%
CC1CC(C)CN(S(=O)(=O)c2ccc3c(c2)CC(C)N3C(=O)C2CCC2)C1 (stereo unspecified) | ? | 14% | 18% | 1% | 10µM*
Cc1ccc(C)c2[nH]c(=O)c(C(c3nnnn3C(C)(C)C)N3CC=C(c4ccc(F)cc4)CC3)cc12 (stereo unspecified) | ? | . | 16% | -1% | 2.1µM*
O=C(O)c1cc(-c2ccc(-c3c(-c4ccc5c(c4)OCO5)noc3-c3ccsc3)cc2)nc2ccccc12 | ? | 0% | -3% | -2% | 2%
O=C(CCSc1ccc(F)cc1)NNC(=O)c1ccccc1Cl | 0% | 8% | . | -7% | -1%
COc1ccc(CNC(=O)CN2CCC(NC(=O)c3cccc(OC)c3)CC2)cc1 | . | -8% | . | . | .
O=c1c(C(c2ccc(O)cc2)c2c(O)nc3n(c2=O)CCS3)c(O)nc2n1CCS2 | -1% | -1% | 0% | 1% | -6%
COc1cc(CN2CCN(c3cccc(C)c3C)CC2)cc(Br)c1O | . | 0% | -7% | 0% | 4.1µM*

High-throughput results: PubChem, National Center for Advancing Translational Sciences (NCATS)
